FBW7 activator = activators of human E3 ligase FBW7. Q969H0. AlphaScreen FBW7–phospho-cyclin E peptide binding, activator screen. normalized activity (activation), % at 26.1 µM. 0.13% of 650,000 active; in the data active = normalized activity above about 1.9%;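 also: purified mutant Fbw7 with reduced substrate affinity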
Target sequence (Q969H0 whole entry, looked up): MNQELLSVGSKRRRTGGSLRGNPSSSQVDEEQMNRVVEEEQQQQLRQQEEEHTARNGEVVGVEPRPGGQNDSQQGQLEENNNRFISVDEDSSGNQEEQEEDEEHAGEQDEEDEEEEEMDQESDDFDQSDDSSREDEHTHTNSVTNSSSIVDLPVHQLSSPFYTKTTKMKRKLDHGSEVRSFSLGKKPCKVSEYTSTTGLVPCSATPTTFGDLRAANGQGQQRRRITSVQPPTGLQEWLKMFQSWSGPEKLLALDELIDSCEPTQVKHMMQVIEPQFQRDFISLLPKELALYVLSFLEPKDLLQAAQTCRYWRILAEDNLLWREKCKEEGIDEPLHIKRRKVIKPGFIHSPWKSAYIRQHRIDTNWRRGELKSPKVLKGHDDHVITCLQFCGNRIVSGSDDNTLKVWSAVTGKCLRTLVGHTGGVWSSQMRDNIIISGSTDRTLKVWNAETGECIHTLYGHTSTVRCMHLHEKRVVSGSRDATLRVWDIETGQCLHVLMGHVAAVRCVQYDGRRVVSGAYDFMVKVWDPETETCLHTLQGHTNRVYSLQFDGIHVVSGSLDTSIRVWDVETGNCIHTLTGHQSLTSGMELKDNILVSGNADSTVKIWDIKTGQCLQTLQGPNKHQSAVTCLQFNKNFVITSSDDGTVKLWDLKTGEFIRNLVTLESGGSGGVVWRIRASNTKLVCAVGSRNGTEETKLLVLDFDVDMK
TEAD-YAP inh = TEAD-YAP interaction inhibition; HEK-TIYL cells, TEAD-Gal4/YAP UAS-luciferase luminescence; inhibition, % at 9.12 µM; 1.4% of 640,000 active; AID 1259422; in the data active = inhibition above about 32%;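 also: 0% = median of test compound wells and 100% = reference inhibitor wells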
GPR151 ag = activators of human GPR151 | Q8TDV0 | PathHunter beta-arrestin GPR151 cells, luminescence | activation, % at 11.2 µM | 1% of 650,000 active; in the data active = activation above about 4.9%;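 also: 0% = median of compound wells and 100% = cells with positive control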
MITF inh = human MITF inhibition, primary screen; O75030; AlphaScreen MITF homodimerization, bead proximity signal; inhibition, % at 2.6 µM; 0.91% of 650,000 active; in the data active = inhibition above about 50%;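 also: 0% = vehicle wells with protein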
GPR151 conf act = confirmation of human GPR151 activators | shares compounds with GPR151 ag | GPR151 PathHunter beta-arrestin cells, luminescence, 90 min; % of EA-reagent control over plate median | activation, % at 11.2 µM | 6,700 tested, under 10 active | AID 1508609;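 active = mean percent activation across replicates above the confirmation screen cutoff of 4.91%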
GPR119 counter = activates human GPR119 in a GPR151 counter-screen; shares compounds with GPR151 ag; GPR119 PathHunter beta-arrestin cells, luminescence, 90 min; 0 = compound-well median, 100 = enzyme-acceptor control; activation, % at 11.2 µM; 0.3% of 6,700 active;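 active = mean percent activation in the counterscreen above 29.09%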;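 also: counterscreen on off-target GPR119 to flag nonselective hits from the GPR151 activator screen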
Active calls of the source: *; / = no result given. In the library only some 3.4% were active in any assay of this set; here they are far more common.

SMILES | FBW7 activator | TEAD-YAP inh | GPR151 ag | MITF inh | GPR151 conf act | GPR119 counter
COc1ccc(CN(C)CC(=O)Nc2ccc(C(N)=O)cc2)c(OC)c1OC | 0 | 1 | 5.0* | -5 | 1 | 12
CC1(C(=O)NNC(=O)Nc2cccc([N+](=O)[O-])c2)CC1(Cl)Cl (stereo unspecified) | 0 | 1 | 6.4* | 7 | 0 | -1
Cc1cc(C)nc(S/C=C/c2ccccc2)n1 | 1 | -21 | -1 | 14 | / | /
CC(=O)c1c(C)[nH]c(C(=O)N2CCN(c3ccccc3)CC2)c1C | 0 | 5 | 13* | 14 | -1 | -3
COc1ccc(NC(=O)COc2cccc(C)c2)c([N+](=O)[O-])c1 | 0 | -33 | 6.9* | 21 | 0 | 11
O=C(NCc1nnc2n1CCN(Cc1cccs1)CC2)c1ccccn1 | 0 | 11 | 1 | 15 | / | /
COc1ccc(Cl)cc1C(=O)Nc1ccc(N2CCCCS2(=O)=O)cc1 | 0 | -8 | 9.0* | -6 | 0 | 4
COc1cc(Cl)ccc1S(=O)(=O)N1CCN(c2ccc(F)cc2)CC1 | 0 | -3 | -2 | 20 | / | /
Cn1cc(-c2cnc3c(n2)[nH]c(=O)n3CC2CC2)cn1 | 0 | 5 | 7.7* | 22 | 1 | 8
O=C(CSc1nnnn1-c1ccccc1)Nc1ccc(O)cc1 | 0 | 10 | -1 | -17 | / | /
CC(=O)c1ccc2ccccc2c1OC(=O)c1ccc(Br)o1 | 0 | 3 | 6.3* | 0 | -1 | -15
Cc1ccc(CS(=O)(=O)CCC(=O)NCCN(C)Cc2ccccc2)cc1 | 0 | -3 | 7.7* | 14 | 0 | -1
CCOC(=O)CNC(=O)OCc1ccccc1 | 0 | 4 | -1 | 0 | / | /
CCOC(=O)c1cnc2c(ccc3ccccc32)c1NCc1ccco1 | 1 | -6 | 5.8* | -1 | 1 | 6
O=C(Nc1ccc(Br)cc1)c1ccc(N2C(=O)C3CCCCC3C2=O)cc1 (stereo unspecified) | 0 | -2 | 0 | -6 | / | /
COCCNC(=O)c1nn(C)c2c1CSc1ccccc1-2 | 0 | -31 | 6.7* | 2 | -1 | -9
O=C(NC1CCCCCCC1)c1cnn2c(C(F)(F)F)cc(-c3ccccc3)nc12 | 0 | 0 | 2 | -7 | / | /
COc1ccc(-c2cnc(NCCc3c[nH]c4ccccc34)nc2)cc1 | 0 | -11 | 5.2* | 0 | 0 | -8
CS(=O)(=O)c1ccc(-c2ccc3c(c2)CC(CNC(=O)CCc2cccnc2)O3)cc1 (stereo unspecified) | 0 | 12 | 1 | -13 | / | /
COc1ccccc1C1CN(CC(=O)NCc2cccc(C)n2)Cc2ccccc2O1 (stereo unspecified) | 0 | -1 | 1 | 9 | / | /
COc1cc([N+](=O)[O-])ccc1N/C=C/C(=O)c1ccc(Cl)cc1 | 0 | -17 | 0 | 9 | / | /
CCC(CC)NC(=O)c1ccc(C)c([N+](=O)[O-])c1 | 0 | -1 | 5.2* | 1 | 1 | 0
FC(F)(F)c1ccc(Cn2cnc3c(Nc4ccccc4)nc(Nc4ccc(-n5ccnc5)cc4)nc32)cc1 | 0 | -10 | 0 | -17 | / | /
O=C(CN1CCCC(O)C1)N1c2ccccc2Sc2ccc(C(F)(F)F)cc21 (stereo unspecified) | 0 | 2 | 9.5* | 23 | 0 | -4
O=C(CCC1CCCCC1)NNC(=O)c1cnccn1 | 0 | -3 | 6.5* | 7 | 0 | -1
SMILES | FBW7 activator | TEAD-YAP inh | GPR151 ag | MITF inh | GPR151 conf act | GPR119 counter
COc1ccccc1N1CCN(CCN2CCN(C)CC2)CC1 | 0 | -2 | 13* | 5 | 0 | -11
O=C(NCCO)c1cccc(-c2cnc3c(NCc4ccc5c(c4)OCO5)nccn23)c1 | 0 | 1 | 1 | -2 | / | /
CCN1CCN(CC(O)COCc2ccc3c(c2)OCO3)CC1 (stereo unspecified) | 0 | 5 | 0 | 11 | / | /
COc1ccc2o/c(=N\NC(=O)c3ccccc3Nc3ccccc3)c(C(N)=O)cc2c1 | 0 | 13 | 22* | -11 | -1 | -14
CCOC(=O)CNC(=O)CSc1ncnc2scc(-c3ccc(Cl)cc3)c12 | 0 | -10 | -1 | -1 | / | /
Cc1ccc(S(=O)(=O)N(CC(N)=O)Cc2cccc(C)c2)cc1 | 0 | 5 | 5.2* | 6 | 2 | 11
CCN1CCN(CCCN2C(=S)N(c3ccc(Cl)cc3)C(=O)C2CC(=O)Nc2ccc(OC)cc2)CC1 (stereo unspecified) | 1 | -2 | 0 | 0 | / | /
CCCN1CCC(=NNC(=O)c2ccc(Cl)cc2Cl)CC1 | 0 | 2 | 4.9* | 16 | 1 | 6
COc1cc(C2c3c(oc4ccc(F)cc4c3=O)C(=O)N2c2nccs2)ccc1O (stereo unspecified) | 0 | 8 | 6.2* | 9 | -1 | 4
O=C(COc1nc2ccccc2s1)N1c2ccccc2Sc2ccc(C(F)(F)F)cc21 | 0 | 17 | 0 | 4 | / | /
O=S(=O)(NCc1ccncc1)c1ccc(I)cc1 | 0 | 40* | 9.7* | -7 | 1 | 11
Cc1ccc(CN2CCN(Cc3ccc4c(c3)OCCO4)CC2CCO)o1 (stereo unspecified) | 0 | 3 | 5.9* | 8 | 1 | 12
CCc1ccccc1-n1c(C)c(C)n2c3c(=O)n(CC(N)=O)c(=O)n(C)c3nc12 | 1 | -3 | 0 | -5 | / | /
CC1=C(C(=O)OCc2ccc3c(c2)OCO3)C(c2cccc(Cl)c2)NC(=O)N1 (stereo unspecified) | 0 | 25 | 6.6* | -4 | 1 | 14
COC(=O)c1cc(OC)c(OC)cc1NC(=O)c1cc(C)ccc1C | 0 | -1 | 0 | -3 | / | /
COc1ccc(C2CC(=O)C3=C(C2)NC(C)=C(C(=O)OC2CCCC2)C3c2ccccc2C)cc1OC (stereo unspecified) | 0 | 17 | 5.3* | 10 | -1 | 9
COc1cc(CNCC(C)C)cc(Cl)c1OC | 1 | 2 | 0 | 20 | / | /
O=C1CCCN1CCn1cnc2c(NCCOc3ccccc3)nc(Nc3ccc(-n4ccnc4)cc3)nc21 | 0 | 3 | 2 | 14 | / | /
NC(=O)c1cc2cc(Cl)ccc2oc1=Nc1cccc(F)c1 | 0 | -36 | 1 | 0 | / | /
O=C(Nc1ccc(Cl)c(Cl)c1)c1c(-c2ccc(Cl)cc2)c2c3n(c(-c4ccccc4)nn13)CCCC2 | 0 | -7 | 2 | 17 | / | /
CC(C)Sc1nc2c(c(=O)[nH]1)C(c1cccs1)C1=C(CCCC1=O)N2 (stereo unspecified) | 0 | 2 | 5.2* | 11 | 1 | 6
CN(Cc1ccccc1)S(=O)(=O)c1ccc2[nH]c(=O)c(=O)[nH]c2c1 | 0 | 6 | 5.2* | -5 | 0 | 1
Cc1nnc(NC(C)c2ccccc2)[nH]c1=O (stereo unspecified) | 0 | -1 | 5.5* | -3 | 0 | 4
Cc1ccc(CN(Cc2cc3cc(C)ccc3n3nnnc23)C(=O)N2CCOCC2)cc1 | 0 | 6 | 0 | -12 | / | /

Screening data (PubChem BioAssay)
